Results filed as inconclusive are left out. A call without a number means that no potency is given here. The source made the active and inactive calls. The call rests on the fitted dose curve; in most records, active means well fitted inhibition curve with a large enough effect; inconclusive means small, poorly fitted or top-dose-only effect; inactive means flat fitted curve, though single readings scatter.

The target in this test is Calcium and integrin-binding protein 1 (Homo sapiens) (UniProt Q99828). In words: Primary qHTS for Identification of Calcium Integrin Binding Protein 1 (CIB1) Competitor (AID 1508620).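 Further: GST tagged CIB1 binding a fluorescein labelled alphaIIb integrin peptide tracer; top concentration of the series differs between compounds.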 As to conditions: CIB1-GST / FITC-alphaIIb peptide fluorescence polarization; series mostly up to 57.7 µM. A digest of the protocol: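 Fluorescence polarization competition: CIB1-GST (1 uM final) preincubated with compound 15 min at room temperature, then FITC-labeled alphaIIb peptide (100 nM final) added for another 15 min. Polarization read at Ex 480/Em 540.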
Sequence of Calcium and integrin-binding protein 1 (Homo sapiens) (Q99828 whole entry, looked up): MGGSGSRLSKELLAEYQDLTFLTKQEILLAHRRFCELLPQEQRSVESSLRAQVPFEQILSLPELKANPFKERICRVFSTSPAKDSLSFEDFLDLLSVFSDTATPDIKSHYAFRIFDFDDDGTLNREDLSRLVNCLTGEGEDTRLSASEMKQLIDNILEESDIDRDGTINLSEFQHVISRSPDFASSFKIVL
A general note: In qHTS, concentration-response curves come from the screen itself.
As to `CC1(C)CC[C@]2(C(=O)O[C@@H]3O[C@H](CO)[C@@H](O)[C@H](O)[C@H]3O)CC[C@]3(C)C(=CCC4[C@@]5(C)CC[C@H](O[C@@H]6O[C@H](C(=O)O)[C@@H](O[C@@H]7O[C@H](CO)[C@@H](O)[C@H](O)[C@H]7O)[C@H](O)[C@H]6O)C(C)(C)C5CC[C@]43C)C2C1` (some centres undefined), the Potency result was “inactive”. The entry for `O=C(/C=C/c1ccc(O)c(O)c1)O[C@H]1[C@H](OC2CCCCC2O)O[C@H](CO)[C@@H](O)[C@@H]1O` (some centres undefined) is “inactive”; for `CC1=C(C)C(=O)OC(C(C)C2C(O)CC3C4C5OC5C5(O)CC(OC6OC(CO)C(OC7OC(C)C(O)C(O)C7O)C(O)C6O)CC(O)C5(C)C4CCC32C)C1` (centres undefined) it is “inactive”. Consider `C=C1CC[C@@H]2[C@](C)(CO)[C@H](O[C@@H]3O[C@H](CO)[C@@H](O)[C@H](O)[C@H]3O)CC[C@@]2(C)[C@@H]1C/C=C1/C(=O)OC[C@H]1O`, for which the Potency result is “inactive”. With `C=C1CCC2C(C)(C)CC(O)CC2(C)C1CCC(C)CC(=O)O` (centres undefined) the entry was “inactive”; with `C/C(=C\C(=O)C[C@@]12C(=O)O[C@]3(C)CC[C@H]1C[C@H]23)C(N)=O`, “inactive”; with `O=C(O)c1cccc(C(=O)CCC2OC(n3cnc4c(=O)[nH]cnc43)C(O)C2O)c1` (centres undefined), “inactive”. The entry for `CC(C)=CCC[C@@](C)(O)[C@H]1CC[C@]2(C)[C@@H]1[C@H](O)CC1[C@@]3(C)CC[C@H](O[C@@H]4O[C@H](CO)[C@@H](O)[C@H](O)[C@H]4O[C@@H]4O[C@H](CO)[C@@H](O)[C@H](O)[C@H]4O)C(C)(C)[C@@H]3CC[C@]12C` (some centres undefined) is “inactive”. `CCN=C1N[C@@H]2[C@@H](O)[C@H](O)[C@@H](CO)O[C@@H]2S1`: the Potency result is “inactive”.

These data come from PubChem BioAssay (NCATS).
